From PubChem BioAssay (NCI)
The panel holds about 83,000 compounds, 20% with a hit somewhere; the sample as a whole holds those more often.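 Negative percent growth values reflect cell death: -40 means 40% of the cells present at the start died, and -100 means all died.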 The source made the active and inactive calls. The calls were made as follows: active = growth percent below 10; inactive = the rest.

System: MOLT-4 leukemia
Assay: NCI-60 one-dose screen, 48 h (100 = growth as untreated, 0 = no growth, -100 = all killed)
Conditions: 10 µM unless noted

Structure (SMILES)	growth
CCN(C(C)=O)c1ccc([N+](=O)[O-])cc1	95.6% (inactive)
O=S(=O)(c1ccc(NC(=S)NCc2cccnc2)cc1)N1CCCCC1	47.3% (inactive)
O=S1(=O)c2ccccc2Oc2ccccc21	111% (inactive)
C/C(=N\N=C(/C)c1cccc([N+](=O)[O-])c1)c1cccc([N+](=O)[O-])c1	102% (inactive)
OC(CBr)CCBr (configuration not stated)	104% (inactive)
CC(=O)NC(CCc1ccc(Cl)c(Cl)c1)c1cccc(O)c(=O)c1 (configuration not stated)	4.68% (active)
CCCCCCCCCCCCCCCCCC(=O)NCCNC(=O)CCCCCCCCCCCCCCCCC	67.2% (inactive)
COC1CC(OC(=O)c2ccc([N+](=O)[O-])cc2)C(COC(=O)c2ccc([N+](=O)[O-])cc2)O1 (configuration not stated)	103% (inactive)
CC(=O)NC(O)C(Cl)Cl (configuration not stated)	104% (inactive)
CC(=O)c1cccc(O)c1	95.9% (inactive)
C1C[S+]2CC[S+]1CC2	100% (inactive)
COC1OC(C(COC(C)=O)OC(C)=O)C(OC(C)=O)C(OC(C)=O)C1OC(C)=O (configuration not stated)	93.5% (inactive)
Cn1/c(=N\N=C\c2ccccc2OCCO)sc2ccccc21	62.7% (inactive)
CC(C)(N)CO[C@H]1C[C@H]2CC[C@@]1(C)C2(C)C	107% (inactive)
CCCC(=O)CC(=O)c1ccccc1	107% (inactive)
Cc1onc(-c2ccccc2Cl)c1C(=O)Cl	114% (inactive)
COC1OC(C(O)C(O)CO)C(O)C(O)C1O (configuration not stated)	105% (inactive)
Cc1cc(=O)n(Nc2ccccc2)c(O)c1C#N	103% (inactive)
ClCC(Cl)C1CCC(Cl)C(Cl)C1 (configuration not stated)	105% (inactive)

Structure (SMILES)	growth
C=CCC(O)C=C (configuration not stated)	91.4% (inactive)
CCOC(=O)c1ccc(Nc2sc(C(=O)c3ccc(Br)cc3)c(N)c2C#N)cc1	33.5% (inactive)
CNc1ccccc1C(=O)N/N=C/C=C/c1ccccc1	18.5% (inactive)
CC(C)=CCC[C@@H](C)[C@H]1CC[C@@]2(C)C3=C(CC[C@]12C)[C@@]1(C)CC[C@H](O)C(C)(C)[C@@H]1CC3	99% (inactive)
Cc1[nH]nc(C(N)=O)c1[N+](=O)[O-]	109% (inactive)
CC(O)C(F)(F)C(F)(F)C(F)(F)F (configuration not stated)	96.4% (inactive)
CC1(C)CCC(C)(C)NC(=S)N1	97.5% (inactive)
CCOC(=O)CNC	103% (inactive)
CCCCNc1ccc(-c2ccc(NCCCC)cc2)cc1	68.8% (inactive)
O=S(=O)(O)c1ccc(O)c(C2CCCCC2)c1	99.9% (inactive)
C1=NCCc2ccccc21	101% (inactive)
C=CC1=NC(C)(C)CC(C)O1 (configuration not stated)	98.5% (inactive)
Cc1ccc(NC(=S)N2CCOCC2)cc1C	100% (inactive)
COC(=O)c1cccc([N+](=O)[O-])c1	105% (inactive)
CCN(CC)CCN1CNC(=S)NC1	97.1% (inactive)
COc1cc2c(c(OC)c1OC)-c1ccc(SC)c(=O)cc1[C@@H](NC1OC(CO)C(O)C(O)C1O)CC2 (some centres not stated)	1.36% (active)
CCOC(C=O)OCC	85.2% (inactive)
CCOC(=O)CSCCC#N	91.5% (inactive)
